Data reported in paper PMC4336329 (PLoS ONE, 2015).
Among all 310,000 compounds or so, about 14,000 (4.5%) showed an effect of 50% or more. Effects have a minus sign here. Shown is part of a subset that was picked to be rich in strong results.

What follows are compounds tested against human ether-à-go-go-related gene (hERG) potassium channel (human, UniProt Q12809) (assay: primary screen, population patch clamp on CHO cells stably expressing hERG; higher = less effect of the substance).
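Also: peak tail current of the secondary pulse compared with the same well before compound.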

Chain of human ether-à-go-go-related gene (hERG) potassium channel (Q12809 whole entry, looked up): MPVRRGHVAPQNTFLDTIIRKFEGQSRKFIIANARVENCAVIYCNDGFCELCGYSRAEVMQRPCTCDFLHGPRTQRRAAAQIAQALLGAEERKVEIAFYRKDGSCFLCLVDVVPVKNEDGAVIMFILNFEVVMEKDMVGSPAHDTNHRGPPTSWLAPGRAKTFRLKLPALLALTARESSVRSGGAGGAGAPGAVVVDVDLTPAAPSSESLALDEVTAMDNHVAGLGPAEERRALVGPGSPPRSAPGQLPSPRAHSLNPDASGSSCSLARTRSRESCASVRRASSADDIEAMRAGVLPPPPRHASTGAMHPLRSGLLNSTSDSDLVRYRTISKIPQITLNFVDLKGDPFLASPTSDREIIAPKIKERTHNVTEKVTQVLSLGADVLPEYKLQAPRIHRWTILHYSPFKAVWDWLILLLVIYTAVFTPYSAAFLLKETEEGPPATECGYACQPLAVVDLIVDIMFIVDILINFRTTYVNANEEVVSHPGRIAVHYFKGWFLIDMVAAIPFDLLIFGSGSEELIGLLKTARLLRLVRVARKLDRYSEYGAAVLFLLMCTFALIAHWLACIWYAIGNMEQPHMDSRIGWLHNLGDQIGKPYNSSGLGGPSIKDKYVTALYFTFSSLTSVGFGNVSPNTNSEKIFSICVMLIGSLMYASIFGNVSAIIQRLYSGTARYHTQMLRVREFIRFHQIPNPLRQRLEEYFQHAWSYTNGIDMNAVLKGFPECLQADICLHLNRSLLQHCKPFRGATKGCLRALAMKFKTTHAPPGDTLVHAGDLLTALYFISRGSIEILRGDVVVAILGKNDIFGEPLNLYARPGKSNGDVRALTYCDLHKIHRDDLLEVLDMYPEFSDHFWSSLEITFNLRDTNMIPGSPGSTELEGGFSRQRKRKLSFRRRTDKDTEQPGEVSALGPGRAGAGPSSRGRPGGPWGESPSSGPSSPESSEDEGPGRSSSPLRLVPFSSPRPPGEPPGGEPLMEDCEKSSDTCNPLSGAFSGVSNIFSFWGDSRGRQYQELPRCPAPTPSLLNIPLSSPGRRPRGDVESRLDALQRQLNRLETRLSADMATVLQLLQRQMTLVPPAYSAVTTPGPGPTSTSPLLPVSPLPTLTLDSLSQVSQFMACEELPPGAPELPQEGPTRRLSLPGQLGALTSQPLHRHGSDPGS

SMILES	hERG current change (%, negative = inhibition) at 10uM
CC(C)C(C(=O)O)N1C(=O)/C(=C/c2cccn2C)SC1=S (stereo not shown)	-0.129%
Cc1cccc(C)c1NC(=O)COC(=O)c1cccnc1	4.43%
O=C(NCCS(=O)(=O)NCc1ccc(F)cc1)c1ccc2c(c1)OCO2	-39.8%
Cc1ccc(NC2CCCN(C(=O)CCc3ccncc3)C2)cc1C (stereo not shown)	-24.5%
CCOc1ccc(NC(=O)CN(C)C(=O)C2CCN(C(=O)c3ccc(Cl)cc3)CC2)cc1OCC	-48.1%
CCOC(=O)c1c(NC(=O)C2CCCO2)sc(C(=O)OC(C)(C)C)c1C (stereo not shown)	9.29%
O=C(COC(=O)C1CCN(c2ccc(C(F)(F)F)cn2)CC1)c1ccc(F)cc1	-0.831%
CCn1nc(CC(=O)O)c2ccccc2c1=O	22.9%
CC(C)(C)c1nnc(NC(=O)c2cc(-c3ccccc3)nc3ccccc23)s1	17.3%
Cc1ccc(C(=O)NCCN2CCNC2=O)cc1	12.9%
O=C(Cn1cnc([N+](=O)[O-])n1)NC1CC1	7.02%
Cc1ccc(C(=O)COC(=O)CNS(=O)(=O)c2ccc(C)cc2)cc1	12.4%
Cc1sc2ncnc(SCC(=O)N3CCN(C(=O)c4ccco4)CC3)c2c1C	-70.1%
CCn1cc(CN2CCC(n3nccc3NC(=O)CCCc3ccccc3)CC2)c(C)n1	-28.4%
CCCCNC(=O)CCc1nc2cccnc2n1Cc1ccccc1	-51.7%
CCCS(=O)(=O)N1CCCC(C(=O)NCCN2CCC(Cc3ccccc3)CC2)C1 (stereo not shown)	-58.2%
CCC1CCc2sc(C(=O)NCC(c3ccc(OC)cc3)N3CCOCC3)cc2C1 (stereo not shown)	-5.82%
Cc1sc2ncnc(N(C)Cc3ccco3)c2c1C	-4.64%
CSc1ccccc1C(=O)N1CCC(CCC(=O)NC2CC2)CC1	11.6%
Cc1ccc(Nc2cc(-n3nc(C)cc3C)ncn2)c(C)c1	-3.97%
COC(=O)c1ccccc1NC(=O)c1cccs1	1.38%
Cc1ccc2[nH]c(=O)c(CN(Cc3ccco3)C(=O)CN3CCCC(C)C3)cc2c1 (stereo not shown)	-57%

SMILES	hERG current change (%, negative = inhibition) at 10uM
CN1CCC(N(C)C(=O)/C=C/c2cn(-c3ccccc3)nc2-c2cccs2)CC1.Cl	-22.3%
CN(c1ccc(C(=O)N2CCOCC2)cc1[N+](=O)[O-])C1CCCCC1	-23.1%
O=C(C1CCN(Cc2ccccc2O)CC1)N1CCN(Cc2ccc3c(c2)OCO3)CC1	-23%
Cc1cccc(C(=O)NC2CCN(CC(=O)Nc3ccc4c(c3)OCO4)CC2)c1	-57.7%
O=C(NC1CC2CCCC(C1)N2C(=O)Nc1ccccc1)C1CC1 (stereo not shown)	6.44%
Clc1nc2sccn2c1/C=N/n1cnc2ccccc21	-10%
OCc1ccccc1CN1CCCCCC1	-9.62%
COc1ccc(CCN(C)CC(O)COC(c2ccc(F)cc2)c2ccc(F)cc2)cc1OC (stereo not shown)	-79.2%
CCN(CC)CCN(C(=O)c1ccc2c(c1)OCCO2)c1nc2c(Cl)cccc2s1.Cl	-54.7%
CC(c1c(O)c2ccccc2[nH]c1=O)C1(C)CCC(O)C(C)(C)O1 (stereo not shown)	-2.48%
CCCOP(=O)(OCCC)C(Nc1ccc(C(C)C)cc1)c1ccc([N+](=O)[O-])cc1 (stereo not shown)	3.7%
Cn1nc(C(=O)NC2CCCC2)c2ccccc2c1=O	1.63%
CCc1ccc(NC(=O)c2cnn(-c3ccccc3)c2C)cc1	2.7%
CC(=O)c1ccc(NC(=O)C2CCCC2)cc1	10.7%
COc1cc([N+](=O)[O-])ccc1NC(=O)CN1CCN(C(=O)c2ccco2)CC1	-78.4%
CN(C)CCCNc1ncnc2c1cnn2-c1ccccc1	-22.8%
O=C(COc1ccccc1O)Nc1ccccc1Cl	-4.32%
c1ccc(-c2csc3nnc(SCc4ccc5c(c4)OCO5)n23)cc1	-71.4%
O=C(COc1ccc2c3c(c(=O)oc2c1)CCC3)Nc1ccc(CCO)cc1	21.2%
CNS(=O)(=O)c1cccc(C(=O)OCC(=O)NCCCc2ccccc2)c1	-5.42%
Cc1ccc(OC(=O)c2cccc(S(=O)(=O)N3CCN(C)CC3)c2)c(Br)c1	-19.5%
COc1ccccc1N1C(=O)CC(N2CCN(c3ccc(Cl)cc3)CC2)C1=O (stereo not shown)	1.61%

SMILES	hERG current change (%, negative = inhibition) at 10uM
CN1C(=O)C(CC(=O)O)S/C1=N\N=C\c1ccc(O)cc1O (stereo not shown)	6.03%
CCOC(=O)CN1C(=O)COc2ccc(Cl)cc21	19.2%
Cc1cc(C)n(CC(O)COc2ccccc2C(=O)Nc2ccccc2)n1 (stereo not shown)	-26.1%
CCCCc1cc(=O)oc2cc(OCC(=O)NCCN3CCOCC3)c(Cl)cc12	1.96%
Cc1ccc2nc(-c3ccc(NC(=O)CN4C(=O)NC(C)(c5ccc(OC(F)F)cc5)C4=O)cc3)sc2c1 (stereo not shown)	12.4%
O=C(Nc1cccc(C(=O)N2CCCCCC2)c1)c1ccco1	-14.5%
CCOC(=O)c1ccc2c(c1)nc(SC(C)C(=O)NCC1CCCO1)n2CC (stereo not shown)	-18.9%
O=C(/C=C/c1ccco1)N1CCN(C/C=C/c2ccccc2)CC1	-58.8%
COc1cccc(C(=O)Nc2ccc(NC(=O)Cc3ccccc3)cc2)c1	-24.1%
O.Oc1cc(O)c2c(c1)O[C@H](c1ccc(O)c(O)c1)[C@@H](O)C2	17.4%
CCN(CC)CCN(C(=O)c1ccc(S(=O)(=O)N2CCCCC2)cc1)c1nc2cc3c(cc2s1)OCO3.Cl	-37.6%
COc1ccc(NC(=O)c2nc(C)n(-c3ccc([N+](=O)[O-])cc3)n2)cc1	-44.9%
CCOc1ccc(-n2c(SCC(N)=O)nc3c(c2=O)SCC3)cc1	12%
COc1ccc(CN(C(=O)c2cc3ccccc3oc2=O)C2CCS(=O)(=O)C2)cc1 (stereo not shown)	-18.9%
CSc1ccc(CCNC(=O)c2ccc(CS(=O)Cc3ccccc3Cl)o2)cc1 (stereo not shown)	-2.87%
O=C1c2ccc(Oc3ccc([N+](=O)[O-])cc3)cc2C(=O)N1CCO	-52.8%
O=C(c1ccccn1)N1CCCC(N2CCN(c3ccc(F)cc3)CC2)C1 (stereo not shown)	-37.2%
CC(=O)Nc1ccc(-c2csc(Nc3ccc(S(N)(=O)=O)cc3)n2)cc1	-1.99%
CN(C)S(=O)(=O)Nc1cccc(Br)c1	-14.2%
CCN(CC)S(=O)(=O)c1ccc(N2CCOCC2)c(NC(=O)COc2ccccc2C)c1	8.22%
O=C(Cc1ccccc1)NNc1c2ccccc2nc2ccccc12	12.3%
CC(=O)Nc1nc2ccccc2[nH]1	-0.326%

SMILES	hERG current change (%, negative = inhibition) at 10uM
Cn1c(SCC(=O)N2CCN(c3ccccc3)CC2)nnc1-c1ccccc1	-11.2%
CC(=O)CCS(=O)(=O)c1ccc(C)c(C)c1	1.19%
N#CC1(NC(=O)COC(=O)C23CC4CC(CC(O)(C4)C2)C3)CCCCC1	4.38%
Cc1cc(NC(=O)CSc2ccc3nnc(-c4cccc(F)c4)n3n2)no1	-14.3%
Cn1cnnc1Sc1ccc(C(=O)NCCC(c2ccccc2)c2ccccc2)cc1[N+](=O)[O-]	-74.3%
CN1C(=O)/C(=C/c2cccn2-c2ccc3ccccc3c2)C(=O)NC1=S	12.2%
COP(=O)(OC)c1nc(-c2ccc(C)cc2)oc1N1CCCCC1	-10.2%
O=C1CN(C(=O)/C=C/c2ccc(Cl)cc2Cl)CCN1	-19.2%
FC(F)Oc1ccc(NC(=S)N2CCN(Cc3ccccc3)CC2)cc1	-56%
O=C(CSc1ccc(-c2ccco2)nn1)c1ccccc1	-9.74%
COc1ccccc1N1CCN(C(=O)COc2ccc(Cl)cc2)CC1	-68.5%
COc1ccc(S(=O)(=O)Nc2ccccc2C(=O)Nc2nc(-c3ccc(F)cc3)cs2)cc1OC	-51.7%
Cc1ccc(CN2CCC(n3nccc3NC(=O)C3CCOC3)CC2)cc1 (stereo not shown)	-26.8%
COc1ccc(OC)c(NC(=O)CN2CCN(C(=O)c3ccco3)CC2)c1	-23.7%
Cc1ccc(NC(=S)NC2CC3CCC(C2)N3Cc2ccco2)cc1C (stereo not shown)	-36.1%
CCC(CC)C(=O)N1CCN(Cc2nc3ccccc3c(=O)[nH]2)CC1	-11.3%
CCCOP(=O)(c1ccc(N(C)C)cc1)C(O)c1ccc(Cl)cc1Cl (stereo not shown)	-54.9%
Cn1c2ccccc2c2c(C(=O)NCc3ccco3)cn(C3CCCCC3)c(=O)c21	-33.4%
CSCCC(NC(=O)COc1ccccc1)C(=O)N1CCOCC1 (stereo not shown)	-9.88%
